Experiment [1] in a line: compounds binding Alexa647 anti-His antibody – biochemical, small-molecule microarray, 635 nm fluorescence, artefact control for SMM control protein annotation, primary screen (AID 1128).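 Further: score merges feature fluorescence with signal-to-noise for each printed compound spot.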 To be noted: higher = more signal.
Experiment [2] relates to Human papillomavirus type 1a E7 protein (residues 1-88). Description: HPV1a E7 small-molecule binders, primary screen, biochemical, small-molecule microarray, residues 1-88, 635 nm (AID 1129). To be noted: small-molecule microarray binding, fluorescence 635 nm; higher = more signal.
Experiment [3] has as its target Focal adhesion kinase 1 (Homo sapiens) (UniProt Q05397). Description: PTK2 protein binding on printed compound slides – biochemical, small-molecule microarray, 635/667 nm fluorescence, BSA, DTT, primary screen (AID 1130).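 Further: composite of spot emission at 667 nm and signal to noise over triplicate slides.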 To be noted: 635 nm fluorescence, higher = more signal.
For experiment [4], the system named is Fibrinogen (Alexa647-labelled). Description: Alexa647-fibrinogen binding to printed small molecules – biochemical, small-molecule microarray, 635/667 nm fluorescence, artefact control for SMM control-protein annotation, profiling panel (AID 1131).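 Further: z-score merges 667 nm fluorescence with per-spot signal-to-noise over triplicate slides.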 To be noted: fibrinogen-A647 binding fluorescence, higher = more signal.
The target in experiment [5] is Follistatin (Homo sapiens) (UniProt P19883). Description: FST protein binding to printed compounds – biochemical, small-molecule microarray, 635/667 nm fluorescence, primary screen (AID 1132). To be noted: 635 nm fluorescence, higher = more signal.
Experiment [6] deals with Fibroblast growth factor 2 (Homo sapiens) (UniProt P09038). Description: basic fibroblast growth factor binding to printed compounds – biochemical, small-molecule microarray, 635/667 nm fluorescence, primary screen (AID 1133). To be noted: FGF2, fluorescence 635/667, higher = more signal.
Experiment [7] is described as follows: JC-1 mitochondrial potential readout, lung cancer cells – cell-based, A549, JC-1 fluorescence, basal, 24 h, 100 nL, profiling panel (AID 1138).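 Further: A549 lung adenocarcinoma cells under basal conditions with no added stimulus; test concentration not given here.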 To be noted: higher = more signal.
For a further experiment, the system named is Lefty1. Description: Lefty1 protein binding to printed compounds – biochemical, small-molecule microarray, 635/667 nm fluorescence, primary screen (AID 1139). To be noted: fluorescence 635/667, higher = more signal.
Experiment [8] has as its system wheat germ agglutinin (Triticum aestivum), Alexa647-labelled. Description: Alexa647-WGA lectin binding to printed small molecules – biochemical, small-molecule microarray, 635/667 nm fluorescence, artefact control for SMM control-protein annotation, profiling panel (AID 1140).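 Further: score merges 667 nm feature emission with signal to noise over triplicate slides.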 To be noted: WGA-A647 binding, 635 nm fluorescence, higher = more signal.
The target in experiment [9] is Luciferin 4-monooxygenase (Photinus pyralis) (UniProt P08659). Description: inhibition of purified Photinus pyralis luciferase – biochemical, luminescence, purified enzyme, 2006 set, primary screen (AID 1141).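 Further: cell-free assay with purified firefly luciferase at 100 ng per well in PBS; test concentration not given here.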 To be noted: purified firefly luciferase, SteadyGlo luminescence, 30 min; higher = more signal, called active from +8 up or from −8 down.
Experiment [10] concerns Wnt5a (protein binding on small-molecule microarray). Description: small molecules binding Wnt5a protein – biophysical, small-molecule microarray, 635/667 nm fluorescence, primary screen (AID 1142).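 Further: fluorescence read at 667 nm with signal to noise per printed feature.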 To be noted: 635 nm fluorescence, higher = more signal.
A short description of experiment [11]: ATP-based viability of Huh7 replicon cells – cell-based, CellTiter-Glo luminescence, basal, 48 h, cytotoxicity control for HCV replication inhibitor project, primary screen (AID 1143).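 Further: Huh7 hepatoma cells carrying a hepatitis C replication reporter with no stimulus; test concentration not given here.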 To be noted: higher = more signal, called active from +8 up or from −8 down. (In antiviral work, replicon cells carry a viral genome segment that copies itself.)
A short description of experiment [12]: Pseudomonas biofilm growth suppression – PAO1 strain, BacTiter-Glo luminescence, LB-PBS, primary screen (AID 1144). To be noted: P. aeruginosa PAO1 biofilm, 12 h, higher = more signal.
Experiment [13] in a line: basal CRE-LacZ reporter activity in PC12 – cell-based, unstimulated, primary screen (AID 1145). To be noted: no forskolin, luminescence, 4.5 h, higher = more signal, called active from +8 up or from −8 down.
Experiment [14] is described as follows: forskolin-driven CRE-LacZ activity in PC12 – cell-based, CRE-LacZ reporter, forskolin-stimulated, primary screen (AID 1146).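 Further: PC12 cells with 6xCRE LacZ reporter stimulated by forskolin 10 µM; beta-galactosidase reporter signal reflecting CREB driven transcription.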 To be noted: luminescence, 4.5 h, higher = more signal, called active from +8 up or from −8 down.
The target in experiment [15] is Streptavidin (Streptomyces avidinii) (UniProt P22629). Description: compounds binding control protein streptavidin – biophysical, small-molecule microarray, 635/667 nm fluorescence, artefact control for SMM compound annotation, primary screen (AID 1147).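 Further: signal reflects streptavidin binding to arrayed compounds as a control protein.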 To be noted: higher = more signal.
The nature of experiment [16]: probe aInhba binding on compound microarray – biochemical, small-molecule microarray, 635/667 nm fluorescence, primary screen (AID 1148).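 Further: score merges 667nm spot fluorescence with signal-to-noise for antibody binding to printed compounds.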 To be noted: higher = more signal.
Experiment [17] addresses Torsin-1A (Homo sapiens) (UniProt O14656). Description: TOR1A wild-type binding on microarray – cell lysate, small-molecule microarray, lysate, 635/667 nm, primary screen (AID 1149). To be noted: COS7 hTOR1A-WT lysate, 635 nm fluorescence, higher = more signal.
The target is the same in experiment [18]. Description: torsin A mutant lysate binding on microarrays – cell lysate, small-molecule microarray, COS7 lysate, 635/667 nm fluorescence, primary screen (AID 1150).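 Further: score pools 667 nm emission and signal to noise measuring lysate protein binding.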 To be noted: COS7 hTOR1A mutant lysate, 635 nm fluorescence, higher = more signal.
Experiment [19] deals with Sonic hedgehog protein (Shh). Description: Sonic hedgehog microarray binding compounds – biochemical, small-molecule microarray, 635/667 nm fluorescence, primary screen (AID 1151).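 Further: Shh protein binding to compounds spotted on small-molecule microarray slides; score combines spot fluorescence intensity with signal-to-noise across triplicate slides.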 To be noted: 635 nm fluorescence, higher = more signal.

The results in this text go back to PubChem BioAssay.

The structures appear in SMILES notation. The source made the active and inactive calls. Unless noted, how the calls were made is not given here.

Chain of Torsin-1A (Homo sapiens) (O14656 whole entry, looked up): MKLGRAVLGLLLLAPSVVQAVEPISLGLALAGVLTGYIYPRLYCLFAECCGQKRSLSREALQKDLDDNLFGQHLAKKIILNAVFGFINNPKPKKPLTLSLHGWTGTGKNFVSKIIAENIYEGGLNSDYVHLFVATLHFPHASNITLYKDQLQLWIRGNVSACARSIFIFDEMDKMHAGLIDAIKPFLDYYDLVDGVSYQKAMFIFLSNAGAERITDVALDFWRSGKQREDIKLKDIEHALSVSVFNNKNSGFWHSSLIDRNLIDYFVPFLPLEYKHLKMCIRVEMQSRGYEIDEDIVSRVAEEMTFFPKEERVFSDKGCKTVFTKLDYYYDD
Chain of Follistatin (Homo sapiens) (P19883 whole entry, looked up): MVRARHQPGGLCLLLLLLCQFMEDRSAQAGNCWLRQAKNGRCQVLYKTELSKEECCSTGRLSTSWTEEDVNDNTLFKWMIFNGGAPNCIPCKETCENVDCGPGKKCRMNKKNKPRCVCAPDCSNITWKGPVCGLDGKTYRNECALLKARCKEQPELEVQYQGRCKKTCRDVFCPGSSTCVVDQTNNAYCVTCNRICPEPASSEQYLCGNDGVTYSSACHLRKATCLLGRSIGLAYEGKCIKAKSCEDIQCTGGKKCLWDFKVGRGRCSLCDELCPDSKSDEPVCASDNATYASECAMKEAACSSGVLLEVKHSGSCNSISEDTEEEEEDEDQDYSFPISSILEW
Chain of Fibroblast growth factor 2 (Homo sapiens) (P09038 whole entry, looked up): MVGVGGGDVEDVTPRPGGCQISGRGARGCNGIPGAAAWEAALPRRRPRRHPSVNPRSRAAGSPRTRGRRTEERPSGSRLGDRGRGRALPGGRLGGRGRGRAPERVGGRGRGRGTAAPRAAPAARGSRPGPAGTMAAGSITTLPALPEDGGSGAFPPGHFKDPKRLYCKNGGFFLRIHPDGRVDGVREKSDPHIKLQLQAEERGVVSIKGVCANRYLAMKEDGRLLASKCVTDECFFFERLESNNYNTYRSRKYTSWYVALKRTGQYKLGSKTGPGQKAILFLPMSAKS
Chain of Luciferin 4-monooxygenase (Photinus pyralis) (P08659 whole entry, looked up): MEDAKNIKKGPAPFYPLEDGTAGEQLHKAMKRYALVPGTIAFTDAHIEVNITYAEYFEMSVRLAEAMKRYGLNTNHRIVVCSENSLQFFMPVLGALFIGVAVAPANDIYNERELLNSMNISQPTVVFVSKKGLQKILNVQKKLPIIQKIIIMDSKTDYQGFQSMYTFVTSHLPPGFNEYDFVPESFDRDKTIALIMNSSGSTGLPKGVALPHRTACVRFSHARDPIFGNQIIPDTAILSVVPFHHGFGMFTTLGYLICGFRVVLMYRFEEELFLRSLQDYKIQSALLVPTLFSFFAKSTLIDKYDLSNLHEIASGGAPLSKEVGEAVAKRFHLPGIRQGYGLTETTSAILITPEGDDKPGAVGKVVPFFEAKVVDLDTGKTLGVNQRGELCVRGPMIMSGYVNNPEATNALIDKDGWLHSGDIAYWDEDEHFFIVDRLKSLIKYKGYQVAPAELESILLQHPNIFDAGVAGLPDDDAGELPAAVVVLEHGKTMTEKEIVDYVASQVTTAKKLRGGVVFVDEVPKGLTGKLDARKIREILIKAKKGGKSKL
Chain of Focal adhesion kinase 1 (Homo sapiens) (Q05397 whole entry, looked up): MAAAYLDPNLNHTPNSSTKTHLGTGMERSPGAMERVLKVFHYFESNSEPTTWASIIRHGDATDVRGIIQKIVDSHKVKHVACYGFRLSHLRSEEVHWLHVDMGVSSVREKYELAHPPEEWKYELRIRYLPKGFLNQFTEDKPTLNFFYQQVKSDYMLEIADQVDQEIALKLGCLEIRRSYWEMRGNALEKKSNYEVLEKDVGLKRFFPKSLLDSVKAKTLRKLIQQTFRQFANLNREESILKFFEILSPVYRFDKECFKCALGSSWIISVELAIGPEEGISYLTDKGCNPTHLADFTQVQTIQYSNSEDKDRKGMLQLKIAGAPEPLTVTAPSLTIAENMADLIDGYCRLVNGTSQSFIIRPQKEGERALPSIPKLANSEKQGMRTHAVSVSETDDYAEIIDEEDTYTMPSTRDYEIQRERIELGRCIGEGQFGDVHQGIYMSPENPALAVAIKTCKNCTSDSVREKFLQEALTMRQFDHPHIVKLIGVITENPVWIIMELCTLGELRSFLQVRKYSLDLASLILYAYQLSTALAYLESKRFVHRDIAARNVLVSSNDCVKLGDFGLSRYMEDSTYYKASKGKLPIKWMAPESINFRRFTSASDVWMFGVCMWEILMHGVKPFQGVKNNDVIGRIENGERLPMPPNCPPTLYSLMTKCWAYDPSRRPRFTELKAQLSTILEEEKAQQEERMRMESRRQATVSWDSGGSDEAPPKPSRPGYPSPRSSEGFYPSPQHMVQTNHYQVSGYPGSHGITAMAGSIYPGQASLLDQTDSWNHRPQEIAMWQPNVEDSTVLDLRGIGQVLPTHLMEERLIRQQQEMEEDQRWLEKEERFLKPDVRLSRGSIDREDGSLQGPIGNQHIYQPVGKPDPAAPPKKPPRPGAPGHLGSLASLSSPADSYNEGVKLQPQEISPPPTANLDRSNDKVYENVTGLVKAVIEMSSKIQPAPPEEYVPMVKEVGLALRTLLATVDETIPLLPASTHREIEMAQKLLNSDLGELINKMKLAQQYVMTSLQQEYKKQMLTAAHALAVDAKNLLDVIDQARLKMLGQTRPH
Chain of Streptavidin (Streptomyces avidinii) (P22629 whole entry, looked up): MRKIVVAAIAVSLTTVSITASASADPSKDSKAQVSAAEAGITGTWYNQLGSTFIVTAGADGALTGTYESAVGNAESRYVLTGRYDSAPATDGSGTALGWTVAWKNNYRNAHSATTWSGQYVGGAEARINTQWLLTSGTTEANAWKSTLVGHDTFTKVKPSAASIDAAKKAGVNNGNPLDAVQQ

As to `CC(C)C[C@@H]1NC(=O)[C@H](CC(C)C)NC(=O)[C@@]23C(=O)N[C@@H](Cc4ccccc4)C2[C@H](C)[C@@]2(C)O[C@H]2C3/C=C/CC/C=C/CNC1=O` (stereo not given in full), the composite z-score in experiment [1] turned out to be 0.239; in experiment [2] it was 0.329; in experiment [3], 0.427; in experiment [4], 0.722; in experiment [5], 0.758; in experiment [6], 0.319. The composite z-score was 1.01 with Lefty1; 0.265 in [8]; -0.048 in [10]; 1.3 in experiment [15]; -0.128 in experiment [16]; 0.382 in the experiment with Torsin-1A (Homo sapiens) [17]. Moreover, the composite z-score with Torsin-1A (Homo sapiens) [18] turned out to be 0.29; in [19], 1.14. For the same molecule, the z-score was 0.234 in experiment [7]; 0.244 (inactive) in [9]; -3.54 (inactive) in experiment [11]; -1.16 (inactive) in experiment [12]; 0.126 (inactive) in experiment [13]; -0.792 (inactive) in experiment [14].

For the molecule `O=C1C2C=CC(C(O)C#Cc3ccccc3)N(Nc3ccccc3)C2C(=O)N1c1ccccc1` (stereo not given), the composite z-score in experiment [1] was 1.1; in experiment [2] it was 0.356; in experiment [3] it was 0.0485; in experiment [4], 0.941; in [5] it was 0.108; in experiment [6], -0.0859. Also, the composite z-score is -0.67 with Lefty1; 1.23 in experiment [8]; 0.0509 in experiment [10]; 0.464 in experiment [15]; 0.0659 in experiment [16]; 0.795 with Torsin-1A (Homo sapiens) [17]. Besides, the composite z-score with Torsin-1A (Homo sapiens) [18] was -0.0627; in experiment [19], -0.0028. Moreover, the z-score in [7] was -0.136; in experiment [9], -0.934 (inactive); in [11], 0.842 (inactive); in experiment [12], -0.2 (inactive); in [13], 0.24 (inactive); in experiment [14] it was 0.0728 (inactive).

With `CC(=O)NCCCC[C@@H]1NC(=O)[C@@H]2C[C@H](C(=O)NCc3ccc(F)cc3)[C@H](c3cccc(OCCO)c3)N2C1=O`, the composite z-score in experiment [1] was 1.6; in experiment [2], 0.308; in experiment [3], -0.135; in experiment [4] it was 0.371; in experiment [5] it was 1.3; in experiment [6], 1.7. Moreover, the composite z-score with Lefty1 was 0.115; in experiment [8], -0.087; in experiment [10] it was 0.0719; in experiment [15], -0.454; in [16] it was -0.0209; with Torsin-1A (Homo sapiens) [17] it was 0.544. The composite z-score with Torsin-1A (Homo sapiens) [18] was 1.05; in experiment [19] it was 1.8. The z-score in experiment [7] is 1.25; in experiment [9], -0.425 (inactive); in experiment [11] it was -0.608 (inactive); in [12], -0.225 (inactive); in experiment [13] it was 0.537 (inactive); in experiment [14] it was 0.517 (inactive).

Consider `CC(=O)NCCCC[C@@H]1NC(=O)[C@H]2C[C@@H](C(=O)NCCCCCCN(C)C)[C@@H](c3cccc(OCCO)c3)N2C1=O`, for which the composite z-score came out at 2.66 in experiment [1]; 1.2 in [2]; 1.15 in experiment [3]; 0.478 in experiment [4]; 1.37 in experiment [5]; 1.33 in experiment [6]. Moreover, the composite z-score in the experiment with Lefty1 came to 1.57; in experiment [8], 0.797; in experiment [10], 0.906; in experiment [15], 0.369; in [16], 0.222; with Torsin-1A (Homo sapiens) [17] it was 1.37. For the same molecule, the figures for the composite z-score (with Torsin-1A (Homo sapiens) [18]; in experiment [19]) were 1.88 and 2.22, respectively. The z-score in experiment [7] is -0.153; in [9], -0.805 (inactive); in [11] it was -0.102 (inactive); in [12], -0.542 (inactive); in experiment [13] it was 0.0084 (inactive); in experiment [14], 0.172 (inactive).

Consider `COc1ccc(NN2C(C(O)c3cc(OC)c(OC)c(OC)c3)C=CC3C(=O)N(C4CCCCC4)C(=O)C32)cc1` (stereo not given), for which the composite z-score in experiment [1] is 0.717; in experiment [2], 1.21; in experiment [3], 1.06; in [4], 0.965; in experiment [5] it was 0.412; in experiment [6], -0.418. The composite z-score was 0.133 with Lefty1; 1.22 in experiment [8]; 0.866 in [10]; 1.14 in experiment [15]; 0.294 in [16]; -0.125 with Torsin-1A (Homo sapiens) [17]. Also, the composite z-score in the experiment with Torsin-1A (Homo sapiens) [18] came to 0.236; in [19], 0.377. Moreover, the z-score in experiment [7] was 0.469; in experiment [9], 0.582 (inactive); in experiment [11], -1.6 (inactive); in experiment [12], -0.272 (inactive); in experiment [13] it was 0.285 (inactive); in experiment [14], 0.907 (inactive).
